Several values for one entry are separate records, joined by “and”; a condition that tells them apart may be missing. Equal values may be shown once. Records with an inconclusive call do not appear. Activity calls are given as the source filed them. Calls come from the whole dose curve; as a rule, active = well fitted curve in the direction sought with a large enough effect; inconclusive = small, poorly fitted or top-dose-only effect, or another doubt; inactive = no such curve, though single readings can be large; an effect the other way counts as inactive or inconclusive.
How the values were obtained:
MCC-26 = experiment: qHTS assay to identify novel small-molecules to repurpose for Merkel cell carcinoma treatment (AID 1296009); settings: MCC and control cell lines, CellTiter-Glo viability, 72 h; series mostly up to 46 µM; note: nearly all actives have a fitted effect of over 60% in size
How it was run: (§1)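 After compound transfer in DMSO, plates were kept 72 hr at 37 degree celsius. Luminescent ATP signal from CellTiter-Glo served as viability measure, normalized against DMSO and no-cell controls.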

MKL-1 = experiment: as above; settings: MCC and control cell lines, CellTiter-Glo viability, 72 h; series mostly up to 46 µM
How it was run: as §1

MKL-2 = experiment: as above; settings: MCC and control cell lines, CellTiter-Glo viability, 72 h; series mostly up to 46 µM
How it was run: as §1

NIH3T3 = experiment: as above; settings: MCC and control cell lines, CellTiter-Glo viability, 72 h; at 44.8 µM (top of the series) unless noted
How it was run: as §1

UISO = experiment: as above; settings: MCC and control cell lines, CellTiter-Glo viability, 72 h; series mostly up to 46 µM
How it was run: as §1

WaGa = experiment: as above; settings: MCC and control cell lines, CellTiter-Glo viability, 72 h; series mostly up to 46 µM
How it was run: as §1

C33A = experiment: Primary qHTS to identify gynecologic anti-cancer compounds using libraries of approved drugs and bioactive compounds (AID 1345084); settings: Gynecologic cancer cell panel viability, ATPlite luminescence, 48 h; series mostly up to 57.5 µM; note: nearly all actives have a fitted effect of over 55% in size
How it was run: (§2)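 Cells, 1,000 per well, plated 16 h, then exposed 48 h at 37 C to compounds. Viability by ATPlite luminescence after 15 min at room temperature.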

CAOV3 = experiment: as above; settings: Gynecologic cancer cell panel viability, ATPlite luminescence, 48 h; series mostly up to 57.5 µM
How it was run: as §2

CASKI = experiment: as above; settings: Gynecologic cancer cell panel viability, ATPlite luminescence, 48 h; series mostly up to 57.5 µM
How it was run: as §2

Es-2 = experiment: as above; settings: Gynecologic cancer cell panel viability, ATPlite luminescence, 48 h; series mostly up to 57.5 µM
How it was run: as §2

HeLa = experiment: as above; settings: Gynecologic cancer cell panel viability, ATPlite luminescence, 48 h; series mostly up to 57.5 µM
How it was run: as §2

Hek293T = experiment: as above; settings: Gynecologic cancer cell panel viability, ATPlite luminescence, 48 h, control line for the selectivity index; series mostly up to 57.5 µM
How it was run: as §2

JEG-3 = experiment: as above; settings: Gynecologic cancer cell panel viability, ATPlite luminescence, 48 h; series mostly up to 57.5 µM
How it was run: as §2

OV90 = experiment: as above; settings: Gynecologic cancer cell panel viability, ATPlite luminescence, 48 h; series mostly up to 57.5 µM
How it was run: as §2

PA-1 = experiment: as above; settings: Gynecologic cancer cell panel viability, ATPlite luminescence, 48 h; series mostly up to 57.5 µM
How it was run: as §2

SKOV3 = experiment: as above; settings: Gynecologic cancer cell panel viability, ATPlite luminescence, 48 h; series mostly up to 57.5 µM
How it was run: as §2

Tov-21-G = experiment: as above; settings: Gynecologic cancer cell panel viability, ATPlite luminescence, 48 h; series mostly up to 57.5 µM
How it was run: as §2

Tov112D = experiment: as above; settings: Gynecologic cancer cell panel viability, ATPlite luminescence, 48 h; series mostly up to 57.5 µM
How it was run: as §2

astro = experiment: Drug repurposing screens with cells derived from glioblastoma tumor samples (AID 1345199); settings: viability, ATP luminescence, 48 h; series mostly up to 45.9 µM; note: nearly all actives have a fitted effect of over 40% in size
How it was run: (§3)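 Four patient lines of CD133+ GBM neurospheres were screened at several concentrations; hits were retested in those lines plus three slower-growing GBM lines, using 48-hour treatment and ATP-based viability.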

[1] = as above; settings: GBM patient neurospheres viability, ATP luminescence, 48 h
How it was run: as §3

[2] = at 45.9 µM (top of the series), tumour line B
[3] = at 45.9 µM (top of the series), tumour line D
[4] = at 46 µM (top of the series), tumour line A
[5] = at 46.1 µM (top of the series), tumour line C
% is set by controls: 0 for no effect and ±100 for the full control effect.

CCOC(=O)[C@H](CCc1ccccc1)N[C@@H](C)C(=O)N1C(=O)N(C)C[C@H]1C(=O)O
inactive: Potency (MCC-26) | Potency (MKL-1) | Potency (MKL-2) | outcome (NIH3T3) | Potency (UISO) | Potency (WaGa) | Potency (C33A) | Potency (CAOV3) | Potency (CASKI) | Potency (Es-2) | Potency (HeLa) | Potency (Hek293T) | Potency (JEG-3) | Potency (OV90) | Potency (PA-1) | Potency (SKOV3) | Potency (Tov-21-G) | Potency (Tov112D) | Potency (astro)

COc1cc(C(=O)N2CCOCC2)cc(OC)c1OC
inactive: Potency (MCC-26) | Potency (MKL-1) | Potency (MKL-2) | outcome (NIH3T3) | Potency (UISO) | Potency (WaGa) | Potency (C33A) | Potency (CASKI) | Potency (Es-2) | Potency (HeLa) | Potency (Hek293T) | Potency (JEG-3) | Potency (OV90) | Potency (PA-1) | Potency (SKOV3) | Potency (Tov-21-G) | Potency (Tov112D) | activity, negative = cell killing [1, 2] 8.47% and -7.54% | activity, negative = cell killing [1, 3] 3.68% and -23% | activity, negative = cell killing [1, 4] -14.2% | activity, negative = cell killing [1, 5] -7.33% and -2.64% | Potency (astro)

CN1CCOC(c2ccccc2)c2ccccc2C1 (configuration not stated)
inactive: Potency (MCC-26) | Potency (MKL-1) | Potency (MKL-2) | outcome (NIH3T3) | Potency (UISO) | Potency (WaGa) | Potency (C33A) | Potency (CAOV3) | Potency (CASKI) | Potency (Es-2) | Potency (HeLa) | Potency (Hek293T) | Potency (JEG-3) | Potency (OV90) | Potency (PA-1) | Potency (SKOV3) | Potency (Tov-21-G) | Potency (Tov112D) | activity, negative = cell killing ([1]; at 20 µM (top of the series), tumour line C) 10.6% | activity, negative = cell killing ([1]; at 21.2 µM (top of the series), tumour line B) -10.4% | activity, negative = cell killing ([1]; at 21.2 µM (top of the series), tumour line D) -4.89% | Potency (astro)

O=c1[nH]c(=O)c2[nH]c(=O)[nH]c2[nH]1
inactive: activity change, negative = cytotoxicity (MCC-26) -17% [at 9.22 µM] | activity change, negative = cytotoxicity (MKL-1) -12.1% [at 9.22 µM] | activity change, negative = cytotoxicity (MKL-2) 7.3% [at 9.22 µM] | outcome (NIH3T3) inactive [at 9.27 µM] | activity change, negative = cytotoxicity (UISO) -5.4% [at 9.22 µM] | activity change, negative = cytotoxicity (WaGa) -8.78% [at 9.22 µM] | activity change, negative = cytotoxicity (C33A) -3.59% [at 11.6 µM] | activity change, negative = cytotoxicity (CASKI) -0.141% [at 11.6 µM] | activity change, negative = cytotoxicity (Es-2) -0.66% [at 11.6 µM] | activity change, negative = cytotoxicity (HeLa) 4.95% [at 11.6 µM] | activity change, negative = cytotoxicity (Hek293T) 6.53% [at 11.6 µM] | activity change, negative = cytotoxicity (JEG-3) 3.26% [at 11.6 µM] | activity change, negative = cytotoxicity (OV90) 21.7% [at 11.6 µM] | activity change, negative = cytotoxicity (PA-1) 8.45% [at 11.6 µM] | activity change, negative = cytotoxicity (SKOV3) -14.3% [at 11.6 µM] | activity change, negative = cytotoxicity (Tov-21-G) 19.2% [at 11.6 µM] | activity change, negative = cytotoxicity (Tov112D) -0.835% [at 11.6 µM] | activity, negative = cell killing [1, 2] -17.6% and -20.9% | activity, negative = cell killing [1, 3] 16.7% and -10.4% | activity, negative = cell killing [1, 4] -18.4% and -8.7% | activity, negative = cell killing [1, 5] -21% and -10.6% | Potency (astro)

CC(C)(C)C(=O)NCCCC(=O)O
inactive: Potency (MCC-26) | Potency (MKL-1) | Potency (MKL-2) | outcome (NIH3T3) | Potency (UISO) | Potency (WaGa) | Potency (C33A) | Potency (CAOV3) | Potency (CASKI) | Potency (Es-2) | Potency (HeLa) | Potency (Hek293T) | Potency (JEG-3) | Potency (OV90) | Potency (PA-1) | Potency (SKOV3) | Potency (Tov-21-G) | Potency (Tov112D) | activity, negative = cell killing [1, 2] -17.2% | activity, negative = cell killing [1, 3] -2.84% | activity, negative = cell killing [1, 5] -20.2% | Potency (astro)

Reference: PubChem BioAssay (NCATS)
